# Test results taken from publication PMC7862700, “An all-to-all approach to the identification of sequence-specific readers for epigenetic DNA modifications on cytosine”.
# Legend:
# Assay in all cases: DAPPL (digital affinity profiling via proximity ligation, sequencing); 10 mM Tris-HCl pH 7.5, 50 mM NaCl, 1 mM DTT, 4% glycerol, room temperature, 30 min; GST-TFs on glutathione beads, 16-mer random dsDNA library, 0.1% formaldehyde crosslink after washing; high values mean tight binding
# Conditions in all cases: protein: recombinant; tags: N-terminal GST; dsDNA, one strand shown
# [1] = target: T1, FLI1 (Homo sapiens, UniProt Q01543 1-452)
# T1 sequence: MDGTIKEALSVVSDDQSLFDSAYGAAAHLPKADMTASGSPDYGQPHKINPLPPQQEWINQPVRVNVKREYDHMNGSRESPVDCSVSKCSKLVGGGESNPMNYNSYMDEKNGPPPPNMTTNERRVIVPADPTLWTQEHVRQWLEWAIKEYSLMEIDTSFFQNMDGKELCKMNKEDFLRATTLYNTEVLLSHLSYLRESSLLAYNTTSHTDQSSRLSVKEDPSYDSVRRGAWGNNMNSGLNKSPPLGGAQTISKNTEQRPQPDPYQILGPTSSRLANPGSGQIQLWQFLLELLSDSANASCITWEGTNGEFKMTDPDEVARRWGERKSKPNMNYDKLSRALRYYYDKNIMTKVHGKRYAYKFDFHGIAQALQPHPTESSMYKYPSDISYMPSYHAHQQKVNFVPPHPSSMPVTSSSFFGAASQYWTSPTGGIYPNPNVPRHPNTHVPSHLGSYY
# How it was run: (§1)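 Binding signal is each hexamer's read frequency for a factor divided by its frequency in the tag-only sample. The factors were GST-fused human transcription factors from yeast, captured on glutathione beads, DNA-barcoded and pooled with that sample. Pools were incubated with 200 nmole of a random double-stranded 16-mer DNA library in Tris/NaCl/DTT/glycerol buffer at room temperature for 30 min, then washed, crosslinked with 0.1% formaldehyde, proximity-ligated with BsaI/T4 ligase (1 h, 37 °C), PCR-amplified and sequenced on an Illumina NextSeq500.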
# [2] = target: T2, ELK1 (Homo sapiens, UniProt P19419 1-428)
# T2 sequence: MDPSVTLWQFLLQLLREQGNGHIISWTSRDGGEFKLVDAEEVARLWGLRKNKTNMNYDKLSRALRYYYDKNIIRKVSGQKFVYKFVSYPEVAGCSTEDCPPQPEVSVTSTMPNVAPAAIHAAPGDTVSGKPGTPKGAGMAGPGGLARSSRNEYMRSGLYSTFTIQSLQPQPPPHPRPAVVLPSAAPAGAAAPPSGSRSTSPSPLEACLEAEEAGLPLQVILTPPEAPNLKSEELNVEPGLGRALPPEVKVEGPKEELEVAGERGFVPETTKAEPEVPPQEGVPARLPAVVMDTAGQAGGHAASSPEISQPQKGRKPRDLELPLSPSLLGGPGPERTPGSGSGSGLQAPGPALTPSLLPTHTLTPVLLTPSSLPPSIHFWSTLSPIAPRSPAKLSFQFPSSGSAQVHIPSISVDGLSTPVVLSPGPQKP
# How it was run: as §1
# [3] = target: T3, GABPA (Homo sapiens, UniProt Q06546 1-454)
# T3 sequence: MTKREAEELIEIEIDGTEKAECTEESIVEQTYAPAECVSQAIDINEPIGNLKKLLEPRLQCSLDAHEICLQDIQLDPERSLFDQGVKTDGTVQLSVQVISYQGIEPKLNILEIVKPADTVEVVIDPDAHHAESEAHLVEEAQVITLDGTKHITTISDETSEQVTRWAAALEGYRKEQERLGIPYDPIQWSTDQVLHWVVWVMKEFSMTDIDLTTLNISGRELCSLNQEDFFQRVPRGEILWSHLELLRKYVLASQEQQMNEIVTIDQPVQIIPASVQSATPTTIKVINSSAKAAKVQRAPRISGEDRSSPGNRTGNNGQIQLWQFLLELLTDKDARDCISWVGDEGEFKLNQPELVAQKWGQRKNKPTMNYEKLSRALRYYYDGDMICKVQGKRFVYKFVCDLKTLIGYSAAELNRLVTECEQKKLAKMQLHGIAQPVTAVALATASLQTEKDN
# How it was run: as §1
# [4] = target: T4, ERG (Homo sapiens, UniProt P11308 1-479)
# T4 sequence: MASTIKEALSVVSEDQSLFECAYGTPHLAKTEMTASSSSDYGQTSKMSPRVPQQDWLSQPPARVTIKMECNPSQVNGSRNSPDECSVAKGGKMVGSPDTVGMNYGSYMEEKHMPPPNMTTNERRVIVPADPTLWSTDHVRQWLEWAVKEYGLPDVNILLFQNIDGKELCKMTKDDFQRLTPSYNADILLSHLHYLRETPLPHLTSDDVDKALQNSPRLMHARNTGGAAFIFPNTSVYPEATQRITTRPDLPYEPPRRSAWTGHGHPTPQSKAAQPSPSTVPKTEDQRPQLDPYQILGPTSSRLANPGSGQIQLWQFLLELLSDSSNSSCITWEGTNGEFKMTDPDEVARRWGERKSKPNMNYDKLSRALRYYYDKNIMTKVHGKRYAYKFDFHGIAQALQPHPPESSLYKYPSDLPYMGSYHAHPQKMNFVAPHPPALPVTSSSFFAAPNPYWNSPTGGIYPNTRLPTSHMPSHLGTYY
# How it was run: as §1
# [5] = target: ELF1 (Homo sapiens, UniProt P32519 1-619)
# How it was run: as §1
# [6] = target: T5, EHF (Homo sapiens, UniProt Q9NZC4 1-300)
# T5 sequence: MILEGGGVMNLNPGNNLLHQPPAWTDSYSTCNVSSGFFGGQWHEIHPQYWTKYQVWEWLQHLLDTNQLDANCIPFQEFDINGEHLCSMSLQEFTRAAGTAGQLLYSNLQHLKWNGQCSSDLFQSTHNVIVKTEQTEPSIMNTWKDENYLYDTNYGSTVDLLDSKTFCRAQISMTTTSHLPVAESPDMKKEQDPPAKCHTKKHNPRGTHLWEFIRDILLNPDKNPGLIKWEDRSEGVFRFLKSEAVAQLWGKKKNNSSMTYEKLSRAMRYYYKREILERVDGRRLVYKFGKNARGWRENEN
# How it was run: as §1
# [7] = target: SPI1 (Homo sapiens, UniProt P17947 1-270)
# How it was run: as §1
# [8] = target: SPIB (Homo sapiens, UniProt Q01892 1-262)
# How it was run: as §1
# [9] = target: T6, ELK3 (Homo sapiens, UniProt P41970 1-407)
# T6 sequence: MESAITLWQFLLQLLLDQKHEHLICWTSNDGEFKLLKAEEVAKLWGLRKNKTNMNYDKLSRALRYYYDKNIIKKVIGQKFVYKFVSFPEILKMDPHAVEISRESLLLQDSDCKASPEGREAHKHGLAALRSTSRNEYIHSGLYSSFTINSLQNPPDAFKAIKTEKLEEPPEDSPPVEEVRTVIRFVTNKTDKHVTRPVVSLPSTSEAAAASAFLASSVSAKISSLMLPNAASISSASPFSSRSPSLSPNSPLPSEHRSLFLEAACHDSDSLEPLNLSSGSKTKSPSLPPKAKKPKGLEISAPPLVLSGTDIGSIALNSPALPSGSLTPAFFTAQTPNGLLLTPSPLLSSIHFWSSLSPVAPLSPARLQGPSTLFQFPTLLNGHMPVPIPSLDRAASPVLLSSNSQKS
# How it was run: as §1
# [10] = target: T7, FEV (Homo sapiens, UniProt Q99581 1-238)
# T7 sequence: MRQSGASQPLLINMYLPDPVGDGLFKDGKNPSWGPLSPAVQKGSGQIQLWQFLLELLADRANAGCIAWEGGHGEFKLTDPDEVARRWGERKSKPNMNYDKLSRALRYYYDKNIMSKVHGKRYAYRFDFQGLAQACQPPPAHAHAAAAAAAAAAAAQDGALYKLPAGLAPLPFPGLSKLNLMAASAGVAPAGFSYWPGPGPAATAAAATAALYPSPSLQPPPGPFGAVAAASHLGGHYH
# How it was run: as §1
# [11] = target: T8, SPIC (Homo sapiens, UniProt Q8N5J4 1-248)
# T8 sequence: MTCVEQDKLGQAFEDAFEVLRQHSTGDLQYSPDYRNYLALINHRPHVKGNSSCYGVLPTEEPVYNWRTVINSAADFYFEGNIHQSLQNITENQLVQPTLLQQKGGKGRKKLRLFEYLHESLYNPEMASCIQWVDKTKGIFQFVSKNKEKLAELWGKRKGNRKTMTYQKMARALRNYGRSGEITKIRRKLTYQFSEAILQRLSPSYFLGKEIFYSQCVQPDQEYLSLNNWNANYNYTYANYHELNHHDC
# How it was run: as §1
# Chain of ELF1 (P32519 whole entry): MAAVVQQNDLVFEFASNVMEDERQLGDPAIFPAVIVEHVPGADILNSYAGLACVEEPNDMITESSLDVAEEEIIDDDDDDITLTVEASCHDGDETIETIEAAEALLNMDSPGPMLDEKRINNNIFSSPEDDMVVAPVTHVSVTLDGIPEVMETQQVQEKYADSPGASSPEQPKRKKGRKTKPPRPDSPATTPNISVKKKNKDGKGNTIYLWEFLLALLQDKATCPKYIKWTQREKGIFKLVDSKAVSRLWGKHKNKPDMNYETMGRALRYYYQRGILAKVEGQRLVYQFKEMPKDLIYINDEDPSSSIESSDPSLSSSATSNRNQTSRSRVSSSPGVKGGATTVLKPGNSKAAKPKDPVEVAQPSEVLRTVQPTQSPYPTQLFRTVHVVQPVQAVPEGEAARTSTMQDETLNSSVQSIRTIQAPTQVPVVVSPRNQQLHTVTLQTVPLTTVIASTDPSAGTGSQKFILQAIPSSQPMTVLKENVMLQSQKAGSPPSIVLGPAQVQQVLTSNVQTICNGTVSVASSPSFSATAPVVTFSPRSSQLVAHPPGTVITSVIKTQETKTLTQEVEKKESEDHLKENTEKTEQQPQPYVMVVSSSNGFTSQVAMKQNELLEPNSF
# Chain of SPIB (Q01892 whole entry): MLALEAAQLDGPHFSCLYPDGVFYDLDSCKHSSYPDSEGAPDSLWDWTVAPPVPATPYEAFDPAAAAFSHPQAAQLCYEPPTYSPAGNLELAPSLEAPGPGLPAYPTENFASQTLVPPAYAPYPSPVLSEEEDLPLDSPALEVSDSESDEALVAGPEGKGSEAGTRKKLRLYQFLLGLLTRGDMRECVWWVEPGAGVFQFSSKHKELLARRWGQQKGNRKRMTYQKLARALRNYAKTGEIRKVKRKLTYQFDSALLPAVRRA
sequence,measurement,setting,value
ATGGGG,binding signal,[1],"1.11 fold enrichment (6-mer frequency, TF over GST control)"
same,binding signal,[2],"1.09 fold enrichment (6-mer frequency, TF over GST control)"
same,binding signal,[3],"1.08 fold enrichment (6-mer frequency, TF over GST control)"
same,binding signal,[4],"1.07 fold enrichment (6-mer frequency, TF over GST control)"
same,binding signal,[5],"1.06 fold enrichment (6-mer frequency, TF over GST control)"
same,binding signal,[6],"1.11 fold enrichment (6-mer frequency, TF over GST control)"
same,binding signal,[7],"1.11 fold enrichment (6-mer frequency, TF over GST control)"
same,binding signal,[8],"1.14 fold enrichment (6-mer frequency, TF over GST control)"
same,binding signal,[9],"1.05 fold enrichment (6-mer frequency, TF over GST control)"
same,binding signal,[10],"1.05 fold enrichment (6-mer frequency, TF over GST control)"
same,binding signal,[11],"1.16 fold enrichment (6-mer frequency, TF over GST control)"
